Results from PubChem BioAssay (NCATS).
Records with an inconclusive call do not appear. Activity calls are given as the source filed them. The call rests on the fitted dose curve; in most records, active means well fitted inhibition curve with a large enough effect; inconclusive means small, poorly fitted or top-dose-only effect; inactive means flat fitted curve, though single readings scatter.

Experiments:
Experiment in all cases: qHTS profiling for inhibitors of Plasmodium falciparum proliferation (AID 504749); further: nearly all actives have a fitted effect of over 60% in size
Details in all cases: P. falciparum in erythrocytes, SYBR Green DNA, 72 h; series mostly up to 28.7 µM
[1] = test system: CP185
Procedure, shortened: (§1)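 In a 72 h erythrocytic culture (37 C, humidified, 5% CO2) at 2.5% hematocrit and 0.3% starting parasitemia, compounds were tested; SYBR Green I in detergent lysis buffer stained parasite DNA overnight.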

[2] = test system: CP191
Procedure, shortened: as §1

[3] = test system: CP192
Procedure, shortened: as §1

[4] = test system: CP194
Procedure, shortened: as §1

[5] = test system: CP201
Procedure, shortened: as §1

[6] = test system: CP203
Procedure, shortened: as §1

[7] = test system: CP211
Procedure, shortened: as §1

[8] = test system: CP215
Procedure, shortened: as §1

[9] = test system: CP217
Procedure, shortened: as §1

[10] = test system: CP237
Procedure, shortened: as §1

[11] = test system: CP238
Procedure, shortened: as §1

[12] = test system: CP247
Procedure, shortened: as §1

[13] = test system: CP250
Procedure, shortened: as §1

[14] = test system: CP252
Procedure, shortened: as §1

[15] = test system: CP256
Procedure, shortened: as §1

[16] = test system: CP260
Procedure, shortened: as §1

[17] = test system: CP262
Procedure, shortened: as §1

[18] = test system: CP265
Procedure, shortened: as §1

[19] = test system: CP266
Procedure, shortened: as §1

[20] = test system: CP268
Procedure, shortened: as §1

Measured: Potency
Potency means the concentration at half of the fitted maximal effect.

CC(C)[N+](C)(CCC(C(N)=O)(c1ccccc1)c1ccccc1)C(C)C
inactive: [1] | [2] | [3] | [4] | [5] | [6] | [7] | [8] | [9] | [10] | [11] | [12] | [13] | [14] | [15] | [16] | [17] | [18] | [19] | [20]

C[N+]1(CCC(C(N)=O)(c2ccccc2)c2ccccc2)CCCCC1
inactive: [1] | [2] | [3] | [4] | [5] | [6] | [7] | [8] | [9] | [10] | [11] | [12] | [13] | [14] | [15] | [16] | [17] | [18] | [19] | [20]

CN(C)C(=S)SSC(=S)N(C)C
active: [1] 2 µM | [2] 3.16 µM | [3] 3.79 µM | [4] 3.38 µM | [5] 4.26 µM | [6] 4.78 µM | [7] 2.69 µM | [8] 5.36 µM | [9] 3.98 µM | [10] 1.58 µM | [11] 3.55 µM | [12] 2.82 µM | [13] 3.16 µM | [14] 3.98 µM | [15] 3.55 µM | [16] 0.891 µM | [17] 2.13 µM | [18] 3.98 µM | [19] 4.78 µM | [20] 3.01 µM

COc1ccc(C(=O)N2CCCC2=O)cc1
inactive: [1] | [2] | [3] | [4] | [5] | [6] | [7] | [8] | [9] | [10] | [11] | [12] | [13] | [14] | [15] | [16] | [17] | [18] | [19] | [20]

c1ccc2nc(N3CCNCC3)ccc2c1
inactive: [1] | [2] | [3] | [4] | [5] | [6] | [7] | [8] | [9] | [10] | [11] | [12] | [13] | [14] | [15] | [16] | [17] | [18] | [19] | [20]

COP(=S)(OC)Oc1ccc(Sc2ccc(OP(=S)(OC)OC)cc2)cc1
inactive: [1] | [2] | [3] | [4] | [5] | [6] | [7] | [8] | [9] | [10] | [11] | [12] | [13] | [14] | [15] | [16] | [17] | [18] | [19] | [20]

Oc1c(Br)cc(Br)cc1Br
inactive: [1] | [2] | [3] | [4] | [5] | [6] | [7] | [8] | [9] | [10] | [11] | [12] | [13] | [14] | [15] | [16] | [17] | [18] | [19] | [20]

C#C[C@]1(O)CC[C@H]2[C@@H]3CCC4=CC(=O)CCC4=C3C=C[C@@]21CC
active: [2] 3.16 µM | [10] 0.178 µM | [12] 3.55 µM
inactive: [3] | [7]

C[C@]12Cc3nonc3C[C@@H]1CC[C@@H]1[C@@H]2CC[C@@]2(C)[C@H]1CC[C@]2(C)O
inactive: [1] | [2] | [3] | [5] | [6] | [7] | [8] | [10] | [11] | [12] | [13] | [14] | [15] | [16] | [17] | [18] | [19] | [20]

COC(=O)C1=CCCN(C)C1
inactive: [1] | [2] | [3] | [4] | [5] | [6] | [7] | [8] | [9] | [10] | [11] | [12] | [13] | [14] | [15] | [17] | [18] | [19] | [20]

Clc1ccc(CO/N=C(\Cn2ccnc2)c2ccc(Cl)cc2Cl)c(Cl)c1
active: [1] 10 µM | [2] 3.98 µM | [3] 16.9 µM | [4] 10.7 µM | [6] 5.36 µM | [8] 6.75 µM | [9] 3.98 µM | [10] 3.98 µM | [11] 5.01 µM | [12] 4.47 µM | [13] 7.08 µM | [14] 6.31 µM | [16] 7.08 µM | [17] 15.1 µM | [18] 4.47 µM

CN1CCc2cc(Cl)c(O)cc2[C@H]2c3ccccc3CC[C@@H]21
active: [10] 5.62 µM
inactive: [3] | [5] | [17]

Nc1ccc(N)cc1
active: [12] 8.91 µM | [13] 12.6 µM
inactive: [3] | [10] | [16] | [19]

C[N+](C)(C)CCOC(=O)C(O)(c1ccccc1)c1ccccc1
inactive: [1] | [2] | [3] | [4] | [5] | [6] | [7] | [8] | [9] | [10] | [11] | [12] | [13] | [14] | [15] | [16] | [17] | [18] | [20]

COCC(=O)N(c1c(C)cccc1C)C(C)C(=O)OC (stereo not drawn)
inactive: [3] | [4] | [5] | [6] | [7] | [8] | [10] | [15] | [16] | [17] | [19] | [20]

COc1ccc(CN2CCNCC2)c(OC)c1OC
inactive: [1] | [2] | [3] | [9] | [10] | [11] | [12] | [13] | [14] | [15] | [16] | [17] | [18]

CC(C)(O)C(Cl)(Cl)Cl
inactive: [17]
active: [2] 3.16 µM | [6] 10.7 µM | [8] 8.49 µM | [10] 3.16 µM | [11] 10 µM | [12] 10 µM | [13] 12.6 µM | [15] 10 µM | [16] 3.55 µM | [18] 2.51 µM | [20] 6.01 µM

CC[C@]1(O)CC[C@H]2[C@@H]3CCC4=CCCC[C@@H]4[C@H]3CC[C@@]21C
inactive: [3] | [4] | [5] | [6] | [7] | [8] | [10] | [11] | [12] | [14] | [16] | [17] | [19] | [20]

ClC1=C(Cl)C2(Cl)C(CBr)CC1(Cl)C2(Cl)Cl (stereo not drawn)
inactive: [1] | [2] | [3] | [4] | [5] | [6] | [7] | [8] | [9] | [10] | [11] | [12] | [13] | [14] | [15] | [17] | [18] | [19] | [20]

CCS(=O)(=O)C(C)(C)S(=O)(=O)CC
inactive: [1] | [2] | [3] | [4] | [5] | [6] | [8] | [9] | [10] | [11] | [12] | [13] | [14] | [15] | [16] | [17] | [18] | [19] | [20]

O=C(NC(=O)c1c(F)cccc1F)Nc1cc(Cl)c(OC(F)(F)C(F)C(F)(F)F)cc1Cl (stereo not drawn)
active: [15] 8.91 µM | [16] 10 µM | [18] 7.94 µM
inactive: [3] | [4] | [5] | [6] | [7] | [8] | [17] | [19] | [20]

c1cc2c(c(N3CCNCC3)c1)OCCO2
inactive: [1] | [2] | [3] | [4] | [5] | [6] | [7] | [8] | [9] | [10] | [11] | [12] | [13] | [14] | [15] | [16] | [17] | [18] | [20]

Oc1ccc2[nH]cc(CCCCN3CC=C(c4ccccc4)CC3)c2c1
active: [10] 5.62 µM | [12] 7.08 µM

CN1C(=O)[C@@H](NC(=O)c2cc3ccccc3[nH]2)N=C(c2ccccc2)c2ccccc21
inactive: [5] | [12] | [17]

CC(Cc1ccccc1)NCc1ccccc1Cl (stereo not drawn)
active: [18] 11.2 µM
inactive: [2] | [3] | [5] | [7] | [8] | [13] | [17] | [19]

O=C(O)c1nn(Cc2ccc(Cl)cc2Cl)c2ccccc12
inactive: [1] | [2] | [3] | [4] | [5] | [7] | [8] | [9] | [10] | [11] | [12] | [13] | [14] | [15] | [16] | [17] | [18] | [19] | [20]

CCCCCCCCC(=O)NCc1ccc(O)c(OC)c1
inactive: [1] | [2] | [3] | [4] | [5] | [6] | [7] | [8] | [9] | [10] | [11] | [12] | [13] | [14] | [15] | [16] | [17] | [18] | [20]

CCN(CC)CCOC(=O)C(C)(c1ccccc1)c1ccccc1
active: [6] 7.57 µM
inactive: [3] | [5]

C=CCOC(Cn1ccnc1)c1ccc(Cl)cc1Cl (stereo not drawn)
inactive: [15] | [17]
active: [4] 15.1 µM | [6] 9.53 µM | [8] 12 µM | [9] 11.2 µM | [10] 4.47 µM | [13] 10 µM | [16] 10 µM | [20] 15.1 µM

C[C@]12C=CC(=O)C=C1CC[C@@H]1[C@@H]2CC[C@@]2(C)[C@H]1CC[C@]2(C)O
inactive: [1] | [2] | [9] | [10] | [11] | [12] | [13] | [14] | [15] | [16] | [17] | [18]

CN1C(=O)CN=C(c2ccccc2)c2cc([N+](=O)[O-])ccc21
inactive: [1] | [2] | [3] | [4] | [5] | [6] | [7] | [9] | [10] | [11] | [12] | [13] | [14] | [15] | [16] | [17] | [18] | [19] | [20]

Cc1c(Cl)c(=O)oc2cc(OP(=O)(OCCCl)OCCCl)ccc12
active: [2] 10 µM | [4] 9.53 µM | [5] 13.5 µM | [6] 8.49 µM | [7] 9.53 µM | [8] 9.53 µM | [9] 8.91 µM | [10] 7.94 µM | [11] 8.91 µM | [13] 8.91 µM | [14] 8.91 µM | [15] 10 µM | [17] 7.57 µM | [18] 7.94 µM | [20] 12 µM

NC(=O)OCCCc1ccccc1
inactive: [1] | [2] | [3] | [4] | [5] | [7] | [8] | [9] | [10] | [11] | [12] | [13] | [14] | [15] | [16] | [17] | [18] | [19] | [20]

O=C1NCN(c2ccccc2)C12CCN(CCCOc1ccc(F)cc1)CC2
inactive: [3] | [5] | [8] | [14] | [15] | [17]
active: [10] 5.01 µM
